From ChEMBL document CHEMBL3433997, “St. Jude Leishmania screening dataset” (2016) come the findings set out here.

Type in all cases: functional
In experiment [1] the target is Solute carrier family 2, facilitated glucose transporter member 1 (Homo sapiens) (UniProt P11166). The experiment is described as follows: ST_JUDE_LEISH: Cytotoxicity at 2uM final concentration against transgenic Leishmania Mexicana promastigotes LmGLUT1 that are glucose transport deficient and complemented with the human glucose transporter GLUT1. Activity is measured by DNA content using SYBR green in vitro.
Sequence of Solute carrier family 2, facilitated glucose transporter member 1 (Homo sapiens) (P11166 whole entry): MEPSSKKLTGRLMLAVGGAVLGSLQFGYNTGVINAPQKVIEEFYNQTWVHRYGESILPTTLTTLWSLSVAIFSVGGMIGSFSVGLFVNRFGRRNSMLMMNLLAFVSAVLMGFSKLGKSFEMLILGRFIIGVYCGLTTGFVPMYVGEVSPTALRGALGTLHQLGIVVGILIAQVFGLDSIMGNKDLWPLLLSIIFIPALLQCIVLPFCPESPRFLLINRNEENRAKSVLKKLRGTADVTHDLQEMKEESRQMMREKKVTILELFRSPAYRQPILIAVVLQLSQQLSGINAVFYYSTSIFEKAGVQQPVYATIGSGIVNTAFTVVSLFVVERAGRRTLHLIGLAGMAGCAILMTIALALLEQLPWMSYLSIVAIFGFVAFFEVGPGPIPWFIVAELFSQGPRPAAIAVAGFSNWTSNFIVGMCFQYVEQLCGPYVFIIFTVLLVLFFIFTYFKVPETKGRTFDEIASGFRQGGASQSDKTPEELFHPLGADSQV

Experiment [2] addresses Hexose transporter 1 (Plasmodium falciparum) (UniProt O97467). The experiment can be described thus: ST_JUDE_LEISH: Cytotoxicity at 2uM final concentration against transgenic Leishmania Mexicana promastigotes LmPfHT that are glucose transport deficient and complemented with the Plasmodium falciparum hexose transporter. Activity is measured by DNA content using SYBR green in vitro.

The target in experiment [3] is Glucose transporter (Leishmania mexicana) (UniProt O61059). The experiment is described as follows: ST_JUDE_LEISH: Cytotoxicity at 2uM final concentration against transgenic Leishmania Mexicana promastigotes LmGT2 that are glucose transport deficient and complemented with the L. Mexicana glucose transporter 2. Activity is measured by DNA content using SYBR green in vitro.

As a reminder, the inhibition is the drop in the measured response relative to a control, in per cent.

Take `NCCCNc1ccc(-c2ccc(NC(=O)Nc3cc(C(F)(F)F)ccc3F)cc2)cn1`: the inhibition in experiment [1] worked out at 2.29%; in experiment [2], 2.81%; in experiment [3] it was 1.11%.
Consider `O=C(O)C1Cc2c([nH]c3ccccc23)C(c2ccc(Cl)cc2Cl)N1` (stereo unspecified), for which the inhibition was 3.99% in experiment [1], 2.22% in experiment [2] and 4.37% in experiment [3].
As for `O=C(/C=C/c1ccc(Cl)c(Cl)c1)NCCCCCN1CCC(NC(=O)Nc2cccc(C(F)(F)F)c2)CC1`, the values for the inhibition in experiment [1] and in experiment [2] were -1.91% and -0.93%, respectively.
Consider `Cc1ccc(NC(=O)N2CCCN(CCCCCNC(=O)/C=C/c3ccc(Cl)c(Cl)c3)CC2)cc1`, for which the inhibition in experiment [1] was -1.97%; in experiment [2], -0.68%.
Take `CCCC(C)C(=O)N1CCOC(COCc2cccc(C(F)(F)F)c2)(c2ccc(Cl)cc2)C1` (stereo unspecified): the inhibition in experiment [1] is -0.83%; in experiment [2] it was 0.15%; in experiment [3] it was -1.52%.
For `c1cc(CNCC2CCCO2)cc(-c2cccc(-c3nc4ccccc4[nH]3)c2)c1` (stereo unspecified) the same measures were 1.58%, 1.76% and -0.18%.
For the molecule `CN(C)CC(=O)N(Cc1ccc(Cl)c(Cl)c1)Cc1csc(-c2ccc(CNCc3ccccc3)cc2)n1`, the inhibition in experiment [1] was found to be 3.28%; in experiment [2], 0.77%; in experiment [3], 0.35%.
Take `CS(=O)(=O)c1cccc2sc(N3CCN(C(=O)c4ccc([N+](=O)[O-])o4)CC3)nc12`: the inhibition in experiment [1] was determined as 35.6%; in experiment [2] it was 23.7%; in experiment [3], 3.97%.
As for `Cc1cc(-c2cnc(N)c(-c3ccc(N4CCN(C)CC4)cc3)c2)cc(C)c1O`, the inhibition in experiment [1] came to 3.43%; in experiment [2] it was 0.67%; in experiment [3], 2.45%.
As to `COc1ccc(N2CCN(CCCCNC(=O)c3ccc(NC(=O)c4ccc(Cl)cc4)cc3)CC2)c(OC)c1`, the figures for the inhibition in experiment [1], in experiment [2] and in experiment [3] were 9.13%, 8.66% and 8.5%, respectively.
Take `CCOC(=O)CC[C@@H](NC(=O)c1ccc(NCc2ccc3ccc4nc(C)[nH]c(=O)c4c3c2)cc1F)C(=O)N[C@@H](Cc1c[nH]c2ccccc12)C(=O)OCC`: the values for the inhibition in experiment [1], in experiment [2] and in experiment [3] were 1.56%, 1.89% and 3.35%, respectively.
